{"source": "ChEMBL document CHEMBL1157539", "about": "“Thousands of chemical starting points for antimalarial lead identification” (Nature, 2010)", "data": [{"system": "HepG2", "assay": "GSK_TCMDC: Percent inhibition of human HepG2 cell line. Test compounds present at 10uM.", "format": "functional", "units": {"Inhibition": "%"}, "values": [{"smiles": "CCc1ccc(C2CCN(CCCCNC(=O)c3ccc(NC(=O)c4ccc(Cl)cc4)cc3)CC2)c(OCCO)c1", "Inhibition": 94}, {"smiles": "CCO[C@H]1CN[C@H](C#Cc2cc3c(Nc4ccc(OCc5cccc(F)c5)c(Cl)c4)ncnc3s2)C1.O=C(O)C(F)(F)F", "Inhibition": 8}, {"smiles": "N#Cc1cnc2cc(-c3cnc(CNCCN4CCOCC4)s3)ccc2c1Nc1ccc(Oc2ccccc2)cc1", "Inhibition": 30}, {"smiles": "CC(C)c1cccc(C(C)C)c1NC(=O)NNC(=O)c1ccc(CCN2CCC(c3nc(COCC(F)(F)F)c(-c4ccc(F)cc4)o3)CC2)cc1", "Inhibition": 61}, {"smiles": "C[C@@H](CC1CCCCC1)NCc1cccc(NS(=O)(=O)c2ccc(O)c(-c3ccno3)c2)c1.Cl", "Inhibition": 0}, {"smiles": "COc1cc2c(cc1OC)CN(CCCCc1ccc(NC(=O)c3cc(Cl)cc(Cl)c3)cc1)CC2", "Inhibition": 21}, {"smiles": "CCCc1c(Cl)cc(CNCCCNc2nc3ccncc3[nH]2)cc1Cl", "Inhibition": 23}, {"smiles": "COc1cc(NCCCNCc2cn(S(=O)(=O)c3ccccc3)c3ccccc23)nc2ccccc12", "Inhibition": 36}, {"smiles": "CC(=O)N[C@H](C(=O)Nc1ccc(-c2ccc(-c3nc4cc(C(F)(F)F)ccc4[nH]3)cc2)cc1)C(C)C", "Inhibition": 24}, {"smiles": "CC(C)N(Cc1ccc(-c2ccc(C(F)(F)F)cc2)cc1)C(=O)Cn1c(SCc2cccc(F)c2F)cc(=O)c2cc(CN3CCCCC3)ccc21.Cl", "Inhibition": 97}, {"smiles": "CN1CCC(N2CCN(Cc3cccc(-c4ccc(-c5nc6cc(C(F)(F)F)ccc6[nH]5)cc4)c3)CC2)CC1.O=C(O)C(F)(F)F", "Inhibition": 100}, {"smiles": "Cl.N=c1n(Cc2ccc(Cl)cc2)c2ccccc2n1CC(O)c1ccc(Cl)c(Cl)c1", "note": "(configuration not stated)", "Inhibition": 58}, {"smiles": "CCc1cn2c3c(cc(C(=O)N[C@@H](Cc4cccc(F)c4)[C@H](O)CNC4CCOCC4)cc13)N(C)S(=O)(=O)CC2.O=CO", "Inhibition": 0}, {"smiles": "COc1cc(Nc2nccc(Nc3ccc4c(C)n[nH]c4c3)n2)cc2ccccc12.Cl", "Inhibition": 13}, {"smiles": "O=C(Nc1cc(C(F)(F)F)ccc1-n1cncn1)C1(c2ccccc2)CC1", "Inhibition": 11}, {"smiles": "Cc1cccc2nc(-c3ccc(-c4ccc(NC(=O)Nc5ccc(F)c(F)c5F)cc4)cc3)[nH]c12", "Inhibition": 51}, {"smiles": "COc1ccc2c(NN=Cc3cccc(Cl)c3)ccnc2c1", "Inhibition": 32}, {"smiles": "CCn1c(Sc2ccc(C#N)c([N+](=O)[O-])c2)nnc1-c1ccc(OC)cc1", "Inhibition": 0}, {"smiles": "O=C1CC(C(=O)O)CC(=O)N1", "Inhibition": 0}, {"smiles": "CCC(C)NC(=O)Nc1ccc(-c2cccc(-c3nc4cccc(C)c4[nH]3)c2)cc1", "note": "(configuration not stated)", "Inhibition": 55}, {"smiles": "Clc1cc(Cl)c2cc(CNCCCNc3ccc4ccccc4n3)[nH]c2c1.O=C(O)C(F)(F)F", "Inhibition": 98}, {"smiles": "COc1ccc2nccc([C@@H](O)CN3CCC(NCc4ccc5c(n4)NCCC5)CC3)c2c1", "Inhibition": 21}, {"smiles": "Cl.Oc1ccc(Cc2cc(Oc3c(I)cc(CCc4ncc[nH]4)cc3I)ccc2O)cc1", "Inhibition": 10}, {"smiles": "O=C(NCc1cccc(F)c1)Nc1cccc(-c2ccc(-c3nc4cc(C(F)(F)F)ccc4[nH]3)cc2)c1", "Inhibition": 50}, {"smiles": "CCCCN(CCCC)CCCN(CCCN(CCCC)CCCC)c1cc(C)nc(Nc2ccc(Br)cc2)n1.O=C(O)C(=O)O", "Inhibition": 51}, {"smiles": "CC(C)c1cc2c(ccc3nc(N)nc(N)c32)o1", "Inhibition": 66}, {"smiles": "COc1ccc(CNCc2cccc(-c3csc(-c4nc5ccccc5[nH]4)c3)c2)cc1.O=C(O)C(F)(F)F", "Inhibition": 17}, {"smiles": "CC1(CCc2ccccc2)N=C(N)N=C(N)C1c1ccc(Cl)c(Cl)c1.Cl", "note": "(configuration not stated)", "Inhibition": 19}, {"smiles": "Cn1cc(C(=O)Nc2cccc(-c3cccc(-c4nc5cc(F)ccc5[nH]4)c3)c2)n(C)c1=O", "Inhibition": 15}, {"smiles": "CC(C)CCN1CCCN(Cc2cccc(NC(=O)c3ccc(-c4ccccc4)cc3)c2)CC1.O=C(O)C(F)(F)F", "Inhibition": 27}, {"smiles": "N=C(N)Nc1ccc(C(=O)O)c(O)c1", "Inhibition": 0}, {"smiles": "CN1C(=CC(=O)NC(=O)c2ccccc2)C(C)(C)c2ccccc21", "Inhibition": 0}, {"smiles": "CS(=O)(=O)c1cccc(-c2cnc(N)c3cc(-c4ccc(F)cc4)ccc23)c1", "Inhibition": 28}, {"smiles": "CCn1nc(C(=O)NC2CCOc3ccccc32)c2ccccc2c1=O", "note": "(configuration not stated)", "Inhibition": 13}, {"smiles": "COc1ccccc1Nc1nc(C)cc(NCc2ccc(-c3c(C)noc3C)cc2)n1", "Inhibition": 12}, {"smiles": "CCc1nc2c(cnn2CC)c(NC2CCOCC2)c1CNC(=O)c1ccoc1C", "Inhibition": 6}, {"smiles": "COc1ccccc1-n1c(SCC(=O)c2ccc3c(c2)CC(=O)N3C)nnc1-c1cccs1", "Inhibition": 7}]}]}
